The structures appear in SMILES notation. Activity calls are given as the source filed them. The calls were made as follows: active = hit-call score of the fitted dose curve at least 0.9, where 1 is the maximum; inactive = score below 0.9.

Read-out in the first test: Epidermal growth factor receptor (EGFR), EGFR (gene 1956)
Nature of the test: BSK_hDFCGF_EGFR: BioMAP Diversity Plus: hDFCGF Assay for Epidermal growth factor receptor (EGFR) Biomarker Activity (AID 2283057). Conditions: primary human foreskin fibroblasts; actives raise or lower the signal. In short, it runs like this: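 Measured by ELISA: EGFR levels on primary human foreskin fibroblasts 24 h after chemical treatment, analysed relative to DMSO with bidirectional fitting.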
With `CCN(Cc1cccc(S(=O)(=O)O)c1)c1ccc(C(=C2C=CC(=[N+](CC)Cc3cccc(S(=O)(=O)O)c3)C=C2)c2ccccc2S(=O)(=O)[O-])cc1`, the result was inactive.

As for `CCCCOC(=O)CC(CC(=O)OCCCC)(OC(C)=O)C(=O)OCCCC`, the outcome was inactive.

As for `CN(C)C(=O)C1(N2CCCCC2)CCN(CC[C@@]2(c3ccc(Cl)c(Cl)c3)CN(C(=O)c3ccccc3)CCO2)CC1`, the AC50 (as a rule, the concentration at which the activity in the assay is half-maximal) was 9.57 µM (active).

For `CCCCOC(=O)c1ccc(O)cc1`, the outcome was inactive.

With `O=C1CCC(C2CCCCC2)CC1`, the AC50 was 29.9 µM (active).

In the case of `CCO[Si](CCCNC(N)=O)(OCC)OCC`, the outcome was inactive.

In the case of `CCCCCCCCCCCCO`, the AC50 was 19.8 µM (active).

In the case of `C[C@]12CC[C@@H]3c4ccc(O)cc4CC[C@H]3[C@@H]1CCC2=O`, the outcome was inactive.

Turning to `CC/C(=C(/CC)c1ccc(O)cc1)c1ccc(O)cc1`, the result was inactive.

On to `CCCCCc1ccc(N)cc1`, for which the AC50 is 0.0546 µM (active).

For `CN1C(=O)CC[C@H]1c1cccnc1`, the outcome was inactive.

Consider `O=C(O)Cc1cc(I)c(Oc2ccc(O)c(I)c2)c(I)c1`, for which the result was inactive.

For `CCCCCCCCCCCC[N+](C)(C)C`, the result was inactive.

On to `CCCCCCCCCC(=O)O`, for which the result was inactive.

In the case of `Cc1cc(F)ccc1-c1cc(N2CC[C@@H](O)[C@H]2CO)ncc1N(C)C(=O)C(C)(C)c1cc(C(F)(F)F)cc(C(F)(F)F)c1`, the result was inactive.

In the case of `CC(C)(C)c1csc(-c2cc3cc(OCc4ccccc4CC(=O)O)ccc3o2)n1`, the outcome was inactive.

On to `CC(=O)N1CCN(c2ccc(OC[C@H]3CO[C@](Cn4ccnc4)(c4ccc(Cl)cc4Cl)O3)cc2)CC1`, for which the result was inactive.

In the case of `CN(C)c1ccc(C(=C2C=CC(=[N+](C)C)C=C2)c2ccc(N(C)C)cc2)cc1`, the result was inactive.

On to `O=C(Nc1ccc(Cl)cc1)Nc1ccc(Cl)c(Cl)c1`, for which the AC50 is 1 µM (active).

On to `CCCCCCCCN(C)CCCCCCCC`, for which the result was inactive.

In the case of `c1ccc2ccccc2c1`, the result was inactive.

Consider `CCCCCCCCCCCO`, for which the result was inactive.

Turning to `CC[C@@H]1C[C@H](N(Cc2cc(C(F)(F)F)cc(C(F)(F)F)c2)C(C)=O)c2cc(C(F)(F)F)ccc2N1C(=O)OC(C)C`, the result was inactive.

Regarding `CCCCCCCC[Si](OCC)(OCC)OCC`, the outcome was inactive.

In the case of `O=C(OCCCCCCOC(=O)c1ccccc1)c1ccccc1`, the outcome was inactive.

For the molecule `COCC(C)OCC(C)OCC(C)O` (centres undefined), the result was inactive.

For `Cc1oc2c(NC(=O)c3c(Cl)cccc3Cl)cccc2c1C(C)(C)O`, the AC50 is 17.3 µM (active).

For the molecule `Clc1cc(Cl)c2c(c1)N=C1CCCCCN1C2`, the result was inactive.

For the molecule `O=C(O)Cn1c(=O)n(Cc2ccc(Br)cc2F)c(=O)c2ccc(Cl)cc21`, the outcome was inactive.

On to `Oc1ccccc1`, for which the result was inactive.

`OC12N=C(c3ccccc3)SC1Cc1cc(Cl)ccc12` (centres undefined): the outcome was inactive.

With `Cc1ccc(C(C)C)cc1`, the result was inactive.

As to `NC(=O)c1nc(-c2cccc(-c3cc(F)ccc3OCC(F)(F)C(F)(F)F)c2)n[nH]1`, the result was inactive.

As for `CCCOC(=O)c1cc(O)c(O)c(O)c1`, the result was inactive.

On to `O=CCCCC=O`, for which the outcome was inactive.

On to `COc1cc(C(=O)NC2CCN(C)CC2)ccc1Nc1ncc2c(n1)N(C1CCCC1)CC(F)(F)C(=O)N2C`, for which the result was inactive.

Read-out in the next test: Interleukin-8 (IL8), CXCL8 (gene 3576)
Nature of the test: BSK_hDFCGF_IL8: BioMAP Diversity Plus: hDFCGF Assay for Interleukin-8 (IL8) Biomarker Activity (AID 2283058). Conditions: primary human foreskin fibroblasts; actives raise or lower the signal. In short, it runs like this: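 Cells used are human skin primary fibroblasts. Chemical is added, cultures run 24 h, then IL-8 is quantified by ELISA, and gain or loss versus DMSO control is fitted in both directions.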
Take `CCN(Cc1cccc(S(=O)(=O)O)c1)c1ccc(C(=C2C=CC(=[N+](CC)Cc3cccc(S(=O)(=O)O)c3)C=C2)c2ccccc2S(=O)(=O)[O-])cc1`: the outcome was inactive.

In the case of `CCCCOC(=O)CC(CC(=O)OCCCC)(OC(C)=O)C(=O)OCCCC`, the outcome was inactive.

With `O=c1c(-c2ccc(O)cc2)coc2cc(O)cc(O)c12`, the result was inactive.

`CN(C)C(=O)C1(N2CCCCC2)CCN(CC[C@@]2(c3ccc(Cl)c(Cl)c3)CN(C(=O)c3ccccc3)CCO2)CC1`: the AC50 is 33.7 µM (active).

`CCCCOC(=O)c1ccc(O)cc1`: the result was inactive.

`O=C1CCC(C2CCCCC2)CC1`: the AC50 was 32.5 µM (active).

`CCO[Si](CCCNC(N)=O)(OCC)OCC`: the outcome was inactive.

Take `CCCCCCCCCCCCO`: the AC50 is 37.4 µM (active).

For the molecule `C[C@]12CC[C@@H]3c4ccc(O)cc4CC[C@H]3[C@@H]1CCC2=O`, the result was inactive.

As to `CC/C(=C(/CC)c1ccc(O)cc1)c1ccc(O)cc1`, the result was inactive.

With `CCCCCc1ccc(N)cc1`, the outcome was inactive.

With `CN1C(=O)CC[C@H]1c1cccnc1`, the result was inactive.

With `O=C(O)Cc1cc(I)c(Oc2ccc(O)c(I)c2)c(I)c1`, the outcome was inactive.

For `CCCCCCCCCCCC[N+](C)(C)C`, the AC50 is 29.9 µM (active).

Consider `CCCCCCCCCC(=O)O`, for which the result was inactive.

With `Cc1cc(F)ccc1-c1cc(N2CC[C@@H](O)[C@H]2CO)ncc1N(C)C(=O)C(C)(C)c1cc(C(F)(F)F)cc(C(F)(F)F)c1`, the AC50 is 18.4 µM (active).

With `CC(C)(C)c1csc(-c2cc3cc(OCc4ccccc4CC(=O)O)ccc3o2)n1`, the AC50 is 18.4 µM (active).

`CC(=O)N1CCN(c2ccc(OC[C@H]3CO[C@](Cn4ccnc4)(c4ccc(Cl)cc4Cl)O3)cc2)CC1`: the AC50 is 33.5 µM (active).

For the molecule `CN(C)c1ccc(C(=C2C=CC(=[N+](C)C)C=C2)c2ccc(N(C)C)cc2)cc1`, the AC50 was 6.66 µM (active).

For `O=C(Nc1ccc(Cl)cc1)Nc1ccc(Cl)c(Cl)c1`, the result was inactive.

With `CCCCCCCCN(C)CCCCCCCC`, the outcome was inactive.

Turning to `c1ccc2ccccc2c1`, the result was inactive.

Consider `CCCCCCCCCCCO`, for which the AC50 is 32.4 µM (active).

For `CC[C@@H]1C[C@H](N(Cc2cc(C(F)(F)F)cc(C(F)(F)F)c2)C(C)=O)c2cc(C(F)(F)F)ccc2N1C(=O)OC(C)C`, the result was inactive.

Turning to `CCCCCCCC[Si](OCC)(OCC)OCC`, the outcome was inactive.

Consider `O=C(OCCCCCCOC(=O)c1ccccc1)c1ccccc1`, for which the result was inactive.

For `COCC(C)OCC(C)OCC(C)O` (centres undefined), the result was inactive.

Consider `Cc1oc2c(NC(=O)c3c(Cl)cccc3Cl)cccc2c1C(C)(C)O`, for which the result was inactive.

Turning to `Clc1cc(Cl)c2c(c1)N=C1CCCCCN1C2`, the outcome was inactive.

In the case of `O=C(O)Cn1c(=O)n(Cc2ccc(Br)cc2F)c(=O)c2ccc(Cl)cc21`, the outcome was inactive.

On to `Oc1ccccc1`, for which the result was inactive.

Consider `OC12N=C(c3ccccc3)SC1Cc1cc(Cl)ccc12` (centres undefined), for which the outcome was inactive.

With `Cc1ccc(C(C)C)cc1`, the outcome was inactive.

On to `Cc1cn([C@H]2C[C@H](N=[N+]=[N-])[C@@H](CO)O2)c(=O)[nH]c1=O`, for which the outcome was inactive.

Turning to `NC(=O)c1nc(-c2cccc(-c3cc(F)ccc3OCC(F)(F)C(F)(F)F)c2)n[nH]1`, the AC50 is 39.3 µM (active).

Take `CCCOC(=O)c1cc(O)c(O)c(O)c1`: the outcome was inactive.

Take `O=CCCCC=O`: the AC50 was 36.9 µM (active).

Regarding `COc1cc(C(=O)NC2CCN(C)CC2)ccc1Nc1ncc2c(n1)N(C1CCCC1)CC(F)(F)C(=O)N2C`, the AC50 was 23.8 µM (active).
